Screens deposited in PubChem by National Center for Advancing Translational Sciences (NCATS).
Rows were chosen to be rich in hits. Some 2.2% of all compounds tested hit in one or more screens of this group.
BRCA1 expr up = increases BRCA1 expression | AID 624202 | 380,000 compounds, 1.1% hits | Potency, µM (highest dose often 46.1 µM), for inactives: at the top dose activation, usual class: activators | MCF7-BRCA1-FFLuc reporter, luminescence, 48 h; response scale: scaled: vehicle 0%, 10 µM genistein 100%; note: potency is the fitted concentration of half-maximal effect; nearly all actives have a fitted effect of over 80% in size
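MCF7 cells carrying a BRCA1-firefly luciferase reporter (2000 cells/well, phenol-red free MEM) were attached for 2 h at 37 °C, then given compounds for 48 h. Luminescence was read 15 min after luciferase reagent; activity normalized to genistein (10 microM) and DMSO.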
Giardia killer = kills Giardia lamblia; 340,000 compounds, 0.15% hits; Giardia lamblia trophozoite viability; activity change, % at 7.66 µM, hits read low; in the data active = activity change below about -80%; inconclusive = between about -30% and that limit;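 note: parasites exposed to compound for two days anaerobically before the ATP read; % is set by controls: 0 for no effect and ±100 for the full control effect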
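ATP-content bioluminescence gauges trophozoite survival. Cells (100/well) receive compound and incubate anaerobically for 48 hrs at 37 deg C; detection reagent follows for 15-30 min at room temperature.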
TrxR1 substrate = is turned over as a substrate by rat TrxR1 | 390,000 compounds, 0.01% hits | purified TrxR1 substrate turnover, NADPH consumption readout | AID 588456 | O89049 | Potency, µM (top dose mostly 114 µM), for the others: at the top dose activity change, negative = substrate turnover; note: potency is the fitted concentration of half-maximal effect; % is set by controls: 0 for no effect and ±100 for the full control effect; nearly all actives have a fitted effect of over 50% in size
Target sequence (O89049 whole entry, looked up): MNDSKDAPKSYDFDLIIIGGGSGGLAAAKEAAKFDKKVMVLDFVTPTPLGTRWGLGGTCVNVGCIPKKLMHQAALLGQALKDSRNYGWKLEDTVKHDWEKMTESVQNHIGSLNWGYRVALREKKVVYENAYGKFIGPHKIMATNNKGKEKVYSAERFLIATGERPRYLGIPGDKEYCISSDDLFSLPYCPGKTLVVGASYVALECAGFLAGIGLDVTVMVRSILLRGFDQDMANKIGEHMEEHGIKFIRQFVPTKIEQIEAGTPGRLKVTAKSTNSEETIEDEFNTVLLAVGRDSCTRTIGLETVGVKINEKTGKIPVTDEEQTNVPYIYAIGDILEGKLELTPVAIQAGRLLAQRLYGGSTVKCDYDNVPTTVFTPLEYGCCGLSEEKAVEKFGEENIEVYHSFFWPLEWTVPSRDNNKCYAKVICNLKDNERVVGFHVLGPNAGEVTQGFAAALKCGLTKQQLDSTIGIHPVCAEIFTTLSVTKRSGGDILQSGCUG
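Rat TrxR1, dispensed at 90 nM, was prereduced with 400 uM NADPH (final) for 5 min at ~22 deg C, then incubated with compound 15 min before 400 uM selenite. A first-read NADPH fluorescence drop versus no-compound background flagged substrates.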
rTrxR1 inhibitor = blocks rat thioredoxin reductase 1 | AID 588453 | O89049 | Potency, µM (highest dose often 114 µM), for inactives: top-dose activity change, negative = inhibition, usual class: inhibitors | 390,000 compounds, 1% hits | recombinant rTrxR1, NADPH fluorescence consumption, selenite substrate; note: potency is the fitted concentration of half-maximal effect; % is set by controls: 0 for no effect and ±100 for the full control effect; nearly all actives have a fitted effect of over 65% in size
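Rat TrxR1 (90 nM in the dispensed reagent) was pre-reduced with 400 uM NADPH for 5 min at room temperature, then incubated with compound for 15 min. After 400 uM selenite was added, NADPH fluorescence (Ex 340/Em 450 nm) was followed for 8 min.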
IL-2 act = activators of IL-2; 360,000 compounds, 0.065% hits; AID 652025; activation, % (series mostly up to about 46 µM); IL-2 activation reporter assay, cell-based qHTS; stimulated with anti-CD3/CD4/CD28 beads; in transgenic mouse T cells; in the data active = activation above about 50%; inconclusive = mostly about 30% to 49%; note: 0% is about no effect
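EGFP and DsRed fluorescence is measured by plate cytometry in unstimulated transgenic mouse T cells exposed to compound for 60 minutes, then stimulated 18 hours at 37 degrees C with anti-CD3/anti-CD4 beads plus anti-CD28.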
IDH1 R132H inh = blocks human mutant IDH1 R132H enzyme; O75874; IDH1-R132H enzyme, NADPH consumption, diaphorase/resazurin fluorescence; Potency, µM (top dose mostly 76.6 µM), without a hit: at the top dose activity change, negative = inhibition, hits mostly inhibitors; 390,000 compounds, 0.093% hits; AID 602179; note: potency is the fitted concentration of half-maximal effect; % is set by controls: 0 for no effect and ±100 for the full control effect; nearly all actives have a fitted effect of over 65% in size
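IDH1-R132H (0.5 ug/mL dispensed) in pH 7.5 Tris buffer was preincubated 30 min with compound, then given a substrate mix of 0.016 mM NADPH and 2 mM alpha-KG for 80 min at room temperature; remaining NADPH was read by diaphorase/resazurin fluorescence.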
Starred values were filed as active, the others as inactive; ? = inconclusive; nt = not tested or not shown; ! = not active in a repeat; [ ] = another dose, or the depositor's remark. Unless noted, calls come from the whole dose curve; as a rule, active = well fitted curve in the direction sought with a large enough effect; inconclusive = small, poorly fitted or top-dose-only effect, or another doubt; inactive = no such curve, though single readings can be large; an effect the other way counts as inactive or inconclusive.

SMILES	BRCA1 expr up	Giardia killer	TrxR1 substrate	rTrxR1 inhibitor	IL-2 act	IDH1 R132H inh
O=C(c1cc(COc2ccc(F)cc2Cl)on1)N1CCCCCC1	?	13.6	9.4%	10.1%	-0.4	6.6%
O=c1cc(-c2ccccc2Cl)oc2ccc([N+](=O)[O-])c(O)c12	1.2%	-13.5	-9.7%	2.3%[57.1 µM]	-0.5	-5.4%
COc1cccc(OC)c1C(=O)NC(C)C12CC3CC(CC(C3)C1)C2 (stereo not given)	0.0%	-25.2	1.9%	11.2%	-2.0	9.7%
CCS(=O)(=O)N1Cc2ccccc2CC1C(=O)Nc1cccc(C)c1 (stereo not given)	5.01µM*	-13.7	-4.5%[57.1 µM]	13.2%	7.3	5.1%
CN(C)c1cccc2c(C=C(C#N)C#N)ccc(N(C)C)c12	27.6%	-0.4	-10.8%	25.1µM*	0.4	-0.3%
CC(C)C/C=C1\CCc2c([nH]c3ccccc23)C1=O	8.91µM*	22.2	-6.3%	-5.1%	-2.3	0.0%
COc1ccccc1OCCNC(=O)C(=O)c1c[nH]c2ccccc12	4.0%	-7.8	-11.1%	-5.2%	1.1	-4.8%
O=C(Cc1cccs1)NCc1ccccc1Br	2.24µM*	-22.5	15.9%	37.7%	-1.9	0.0%
COc1cc(C2Nc3ccccc3C(=O)N2c2ccccc2)ccc1O (stereo not given)	7.94µM*	0.7	46.6%	-4.9%	0.8	-4.6%
CC(C)Cn1c(C(C)C)nc([N+](=O)[O-])c1S(=O)(=O)c1ccc(F)cc1	-53.8%	6.5	2.8%	?	-2.9	5.0%
O=C(O)/C=C/C(=O)Nc1ccc2c(c1)C(=O)c1ccccc1C2=O	11.2µM*	1.9	-7.2%	-10.5%	0.7	16.6%
CC(C)(C)C(=O)Nc1ccc2nc(SCCOc3ccccc3Cl)sc2c1	-17.8%	nt	8.7%	22.9%	nt	10.8%
CC(=O)NC(=S)Nc1ccc(NC(=S)NC(=O)/C=C/c2ccco2)cc1	-51.0%	12.2	-9.1%	-42.5%	-0.6	4.0%
CC(=O)Nc1ccc2nc(-c3ccc(Br)o3)[nH]c2c1	10µM*	7.0	-2.2%	11.2µM*	-0.4	6.5%
O=C(Nc1ccc(N2CCOCC2)cc1)Nc1ccc2nc(-c3ccco3)c(-c3ccco3)nc2c1	-80.2%	7.3	-8.0%	-21.3%	-5.4	2.5%
COc1cc(C2Nc3ccccc3C(=O)N2c2ccc(Cl)cc2)c(Cl)cc1OCC(=O)O (stereo not given)	2.82µM*	-0.8	153.2%	-28.5%	-0.6	-8.9%
O=C1c2ccccc2-c2onc3ccc(NCc4ccco4)c1c23	-43.7%	6.0	-8.4%	25.1µM*	3.2	13.2%
COc1ccc(C2Nc3ccccc3C(=O)N2c2ccc(F)cc2)cc1COc1ccc(NC(C)=O)cc1 (stereo not given)	56.0%	25.8	52.0%	32.7%	nt	nt
COc1ccc(-c2nn(-c3ccccc3)cc2C#N)cc1	3.98µM*	9.0	6.8%[57.1 µM]	14.0%	3.6	5.9%
CCCS(=O)(=O)NCCc1sc2nc(-c3ccc(Cl)cc3)nn2c1C	nt	nt	0.1%[57.1 µM]	14.0%[57.1 µM]	nt	-7.5%
C=CCn1c(SCC(=O)N2c3ccccc3Sc3ccccc32)nnc1-c1ccco1	-5.4%	8.5	5.5%[57.1 µM]	-2.9%[57.1 µM]	-0.6	8.7%
CC1(C)CCC2=C(O1)c1ccccc1C(=O)C2=O	-68.8%	nt	17.8µM*	25.1µM*!	nt	nt
Cc1ccc(C)c(NC(=O)CSc2nncn3c2cc2sccc23)c1	nt	nt	-5.1%	8.2%	nt	-3.3%
COc1cc(CN2CCN(C(=O)c3cccc4ccccc34)CC2)cc(OC)c1O	-11.3%	13.4	-1.2%	50.1µM*	0.0	2.1%
Cc1ccccc1/C=C/c1cc[n+](C)cc1	-6.3%	9.6	-7.2%	-4.4%	-0.9	0.7%
COC(=O)CNC(=O)C1Nc2ccccc2C2C=CCC12 (stereo not given)	-9.8%	-19.4	4.2%[57.1 µM]	8.91µM*	0.2	-1.0%
